According to publication PMC7862700, “An all-to-all approach to the identification of sequence-specific readers for epigenetic DNA modifications on cytosine”:

What was measured:
Experiment in all cases: DAPPL (digital affinity profiling via proximity ligation, sequencing); 10 mM Tris-HCl pH 7.5, 50 mM NaCl, 1 mM DTT, 4% glycerol, room temperature, 30 min; GST-TFs on glutathione beads, 16-mer random dsDNA library, 0.1% formaldehyde crosslink after washing; high values mean tight binding
Conditions in all cases: protein: recombinant; tags: N-terminal GST; dsDNA, one strand shown
FLI1 = target: T1, FLI1 (Homo sapiens, UniProt Q01543 1-452)
T1 sequence: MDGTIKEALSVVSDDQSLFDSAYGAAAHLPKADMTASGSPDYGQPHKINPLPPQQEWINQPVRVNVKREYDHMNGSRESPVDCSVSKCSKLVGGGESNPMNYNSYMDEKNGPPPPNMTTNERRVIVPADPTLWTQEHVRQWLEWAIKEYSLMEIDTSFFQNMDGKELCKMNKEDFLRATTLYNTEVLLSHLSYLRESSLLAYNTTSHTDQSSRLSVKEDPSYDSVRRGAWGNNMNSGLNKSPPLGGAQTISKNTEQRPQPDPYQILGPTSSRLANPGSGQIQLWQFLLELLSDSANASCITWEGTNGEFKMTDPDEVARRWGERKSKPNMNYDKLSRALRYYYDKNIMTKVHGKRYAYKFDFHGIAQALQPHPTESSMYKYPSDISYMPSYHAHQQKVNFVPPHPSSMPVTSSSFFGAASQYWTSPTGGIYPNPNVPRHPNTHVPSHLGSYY
Summary of the method: (§1)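 Binding signal is defined as a hexamer's read frequency for one factor over its frequency for the tag-only sample. To obtain reads, GST-fused human transcription factors were expressed in yeast, captured on glutathione beads, barcoded with DNA and pooled with that sample. Pools met 200 nmole of a 16-mer random double-stranded DNA library in Tris/NaCl/DTT/glycerol buffer for 30 min at room temperature before washing, 0.1% formaldehyde crosslinking, proximity ligation (BsaI/T4 ligase, 1 h, 37 °C), PCR and Illumina NextSeq500 sequencing.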

ELK1 = target: T2, ELK1 (Homo sapiens, UniProt P19419 1-428)
T2 sequence: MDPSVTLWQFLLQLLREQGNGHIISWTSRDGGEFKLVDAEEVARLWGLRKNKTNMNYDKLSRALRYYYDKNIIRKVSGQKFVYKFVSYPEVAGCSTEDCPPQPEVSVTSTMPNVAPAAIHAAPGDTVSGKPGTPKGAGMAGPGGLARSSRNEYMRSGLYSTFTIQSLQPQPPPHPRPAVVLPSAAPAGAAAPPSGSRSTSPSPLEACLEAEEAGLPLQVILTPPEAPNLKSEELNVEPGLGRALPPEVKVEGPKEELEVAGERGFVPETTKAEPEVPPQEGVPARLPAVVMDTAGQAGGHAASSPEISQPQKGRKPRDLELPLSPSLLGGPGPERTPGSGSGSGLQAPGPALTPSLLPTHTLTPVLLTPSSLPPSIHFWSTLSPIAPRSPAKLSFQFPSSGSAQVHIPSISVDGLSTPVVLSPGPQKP
Summary of the method: as §1

GABPA = target: T3, GABPA (Homo sapiens, UniProt Q06546 1-454)
T3 sequence: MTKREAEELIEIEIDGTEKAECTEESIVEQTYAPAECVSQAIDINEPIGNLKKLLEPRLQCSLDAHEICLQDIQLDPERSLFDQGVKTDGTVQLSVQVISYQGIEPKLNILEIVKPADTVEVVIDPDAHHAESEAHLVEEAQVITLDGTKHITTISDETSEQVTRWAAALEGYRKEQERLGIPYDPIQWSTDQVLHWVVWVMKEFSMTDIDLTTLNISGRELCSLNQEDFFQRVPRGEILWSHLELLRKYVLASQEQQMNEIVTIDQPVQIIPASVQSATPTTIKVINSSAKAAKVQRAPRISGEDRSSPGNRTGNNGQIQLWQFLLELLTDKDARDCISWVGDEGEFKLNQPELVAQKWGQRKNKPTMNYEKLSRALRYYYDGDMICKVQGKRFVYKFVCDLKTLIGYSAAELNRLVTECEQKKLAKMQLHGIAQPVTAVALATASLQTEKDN
Summary of the method: as §1

ERG = target: T4, ERG (Homo sapiens, UniProt P11308 1-479)
T4 sequence: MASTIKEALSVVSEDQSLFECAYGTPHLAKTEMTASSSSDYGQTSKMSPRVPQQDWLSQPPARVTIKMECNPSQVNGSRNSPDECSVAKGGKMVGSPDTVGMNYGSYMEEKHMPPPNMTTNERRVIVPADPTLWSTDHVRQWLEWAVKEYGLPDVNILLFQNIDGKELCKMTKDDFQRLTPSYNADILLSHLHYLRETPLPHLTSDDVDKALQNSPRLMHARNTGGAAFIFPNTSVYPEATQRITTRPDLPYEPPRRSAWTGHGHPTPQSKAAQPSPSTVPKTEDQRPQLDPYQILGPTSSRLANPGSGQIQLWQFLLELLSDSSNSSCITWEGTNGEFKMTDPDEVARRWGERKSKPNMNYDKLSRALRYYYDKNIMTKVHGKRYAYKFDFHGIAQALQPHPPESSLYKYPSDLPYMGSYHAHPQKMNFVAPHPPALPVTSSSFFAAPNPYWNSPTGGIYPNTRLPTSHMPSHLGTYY
Summary of the method: as §1

ELF1 = ELF1 (Homo sapiens, UniProt P32519 1-619)
Summary of the method: as §1

EHF = target: T5, EHF (Homo sapiens, UniProt Q9NZC4 1-300)
T5 sequence: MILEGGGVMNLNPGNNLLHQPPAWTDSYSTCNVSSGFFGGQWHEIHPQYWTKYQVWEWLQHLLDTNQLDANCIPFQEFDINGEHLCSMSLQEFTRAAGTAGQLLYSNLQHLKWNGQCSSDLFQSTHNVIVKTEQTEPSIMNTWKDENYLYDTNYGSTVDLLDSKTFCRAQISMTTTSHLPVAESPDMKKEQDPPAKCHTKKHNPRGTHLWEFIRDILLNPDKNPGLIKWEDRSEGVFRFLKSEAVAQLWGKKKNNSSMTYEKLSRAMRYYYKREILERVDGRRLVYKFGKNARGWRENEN
Summary of the method: as §1

SPI1 = SPI1 (Homo sapiens, UniProt P17947 1-270)
Summary of the method: as §1

SPIB = SPIB (Homo sapiens, UniProt Q01892 1-262)
Summary of the method: as §1

ELK3 = target: T6, ELK3 (Homo sapiens, UniProt P41970 1-407)
T6 sequence: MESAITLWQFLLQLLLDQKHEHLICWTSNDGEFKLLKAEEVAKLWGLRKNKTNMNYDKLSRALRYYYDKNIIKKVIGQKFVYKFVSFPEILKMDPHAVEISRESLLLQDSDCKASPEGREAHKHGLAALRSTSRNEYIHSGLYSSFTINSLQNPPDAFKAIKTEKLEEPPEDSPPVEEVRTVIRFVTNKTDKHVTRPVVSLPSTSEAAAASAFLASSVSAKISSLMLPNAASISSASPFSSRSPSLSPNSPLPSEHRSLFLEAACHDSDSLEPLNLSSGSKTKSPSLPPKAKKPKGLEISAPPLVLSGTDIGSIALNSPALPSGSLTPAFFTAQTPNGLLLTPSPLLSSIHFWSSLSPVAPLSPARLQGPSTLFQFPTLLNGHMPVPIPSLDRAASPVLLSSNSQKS
Summary of the method: as §1

Sequence of SPIB (Q01892 whole entry): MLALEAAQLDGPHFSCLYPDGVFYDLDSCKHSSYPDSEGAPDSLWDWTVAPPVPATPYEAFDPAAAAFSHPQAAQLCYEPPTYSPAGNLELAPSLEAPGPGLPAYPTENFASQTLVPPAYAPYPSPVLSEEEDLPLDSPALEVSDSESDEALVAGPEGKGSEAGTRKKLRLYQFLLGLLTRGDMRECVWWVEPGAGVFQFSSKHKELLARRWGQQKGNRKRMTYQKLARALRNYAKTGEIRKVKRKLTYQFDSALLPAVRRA
Sequence of ELF1 (P32519 whole entry): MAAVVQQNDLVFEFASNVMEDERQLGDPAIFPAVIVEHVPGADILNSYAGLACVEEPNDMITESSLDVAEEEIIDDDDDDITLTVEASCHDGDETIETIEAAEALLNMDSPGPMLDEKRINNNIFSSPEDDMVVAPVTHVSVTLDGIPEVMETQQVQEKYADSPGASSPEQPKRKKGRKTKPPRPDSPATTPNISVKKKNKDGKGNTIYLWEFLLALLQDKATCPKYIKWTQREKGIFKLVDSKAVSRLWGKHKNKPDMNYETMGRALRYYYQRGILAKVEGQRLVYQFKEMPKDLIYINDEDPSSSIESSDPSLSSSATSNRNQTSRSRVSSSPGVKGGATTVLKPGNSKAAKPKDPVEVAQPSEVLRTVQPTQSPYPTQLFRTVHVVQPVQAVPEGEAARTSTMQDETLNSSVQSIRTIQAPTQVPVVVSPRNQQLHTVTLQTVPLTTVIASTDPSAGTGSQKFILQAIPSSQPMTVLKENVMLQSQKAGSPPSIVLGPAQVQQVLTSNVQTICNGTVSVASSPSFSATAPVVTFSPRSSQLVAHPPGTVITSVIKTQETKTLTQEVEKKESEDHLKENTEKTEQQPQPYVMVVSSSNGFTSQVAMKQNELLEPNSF

Sequence: TACTTC
- binding signal (FLI1): 3.38 fold enrichment (6-mer frequency, TF over GST control)
- binding signal (ELK1): 3.79 fold enrichment (6-mer frequency, TF over GST control)
- binding signal (GABPA): 3.25 fold enrichment (6-mer frequency, TF over GST control)
- binding signal (ERG): 3.88 fold enrichment (6-mer frequency, TF over GST control)
- binding signal (ELF1): 3.54 fold enrichment (6-mer frequency, TF over GST control)
- binding signal (EHF): 3.7 fold enrichment (6-mer frequency, TF over GST control)
- binding signal (SPI1): 4.12 fold enrichment (6-mer frequency, TF over GST control)
- binding signal (SPIB): 3.33 fold enrichment (6-mer frequency, TF over GST control)
- binding signal (ELK3): 4.29 fold enrichment (6-mer frequency, TF over GST control)
